In PubChem BioAssay (NCI):
This is part of a sample that, as a whole, favours compounds with a hit. Of some 83,000 tested, about 20% had one in any assay.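 Values shown are percent growth following 48 h exposure of cells in 96-well plates to a single concentration of compound; below 10 was considered active.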 Active and inactive are the calls of the source.

test system: MDA-MB-468 breast; test: NCI-60 one-dose screen, 48 h (100 = growth as untreated, 0 = no growth, -100 = all killed); settings: 10 µM unless noted

Structure (SMILES)	growth
O=C(/C=C/c1ccc(F)cc1)N1CCN(C(=O)/C=C/c2ccc(C(F)(F)F)cc2)CC1	117% (inactive)
COc1cccc(/C=C2\COc3ccc(O)c(O)c3C2=O)c1	-11.1% (active)
NC(=O)n1c(=O)n(-c2cccc(C(F)(F)F)c2)c(=O)c2cc(-c3ccc(F)cc3F)ccc21	-8.88% (active)
CCN1C(=O)N(c2ccccc2)C2Nn3c(s/c(=C4\C(=O)N(C(C)C)c5ccccc54)c3=O)=NC21 (configuration not stated)	108% (inactive)
COc1ccc(-c2nc(N)n(C(=S)Nc3ccccc3)n2)cc1	102% (inactive)
NS(=O)(=O)c1ccc(C(=O)NN2C(=O)c3c(Br)c(Br)c(Br)c(Br)c3C2=O)cc1	111% (inactive)
Cc1nc2sc(C(=O)Nc3cccc4ncccc34)c(N)c2cc1C(C)O (configuration not stated)	44.9% (inactive)
